From ChEMBL document CHEMBL1961873, “Compounds: GSK PKIS; Assays: Nanosyn kinase panel” (2012)

Columns and labels:
[1] = target: Serine/threonine-protein kinase PAK 6 (Homo sapiens) (UniProt Q9NQU5); settings: at 1 µM;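 also: values are mean percent inhibition of PAK6 kinase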
[2] = tested on: Tyrosine-protein kinase ABL1 (Homo sapiens), P00519 [E255K]; settings: at 0.1 µM
[3] = tested on: Tyrosine-protein kinase ABL1 (Homo sapiens), P00519 [E255K]; settings: at 1 µM
[4] = tested on: Tyrosine-protein kinase ABL1 (Homo sapiens), P00519 [H396P]; settings: at 0.1 µM
[5] = tested on: Tyrosine-protein kinase ABL1 (Homo sapiens), P00519 [H396P]; settings: at 1 µM
[6] = tested on: Tyrosine-protein kinase ABL1 (Homo sapiens), P00519 [M351T]; settings: at 0.1 µM
[7] = tested on: Tyrosine-protein kinase ABL1 (Homo sapiens), P00519 [M351T]; settings: at 1 µM
[8] = tested on: Tyrosine-protein kinase ABL1 (Homo sapiens), P00519 [Q252H]; settings: at 0.1 µM
[9] = tested on: Tyrosine-protein kinase ABL1 (Homo sapiens), P00519 [Q252H]; settings: at 1 µM
[10] = tested on: Tyrosine-protein kinase ABL1 (Homo sapiens), P00519 [T315I]; settings: at 0.1 µM
[11] = tested on: Tyrosine-protein kinase ABL1 (Homo sapiens), P00519 [T315I]; settings: at 1 µM
[12] = tested on: Tyrosine-protein kinase ABL1 (Homo sapiens), P00519 [Y253F]; settings: at 0.1 µM
[13] = tested on: Tyrosine-protein kinase ABL1 (Homo sapiens), P00519 [Y253F]; settings: at 1 µM
[14] = target: Tyrosine-protein kinase ABL1 (Homo sapiens) (UniProt P00519); settings: at 0.1 µM
[15] = target: Tyrosine-protein kinase ABL1 (Homo sapiens) (UniProt P00519); settings: at 1 µM
[16] = target: ALK tyrosine kinase receptor (Homo sapiens) (UniProt Q9UM73); settings: at 0.1 µM
Chain of ALK tyrosine kinase receptor (Homo sapiens) (Q9UM73 19-1620 limits assumed): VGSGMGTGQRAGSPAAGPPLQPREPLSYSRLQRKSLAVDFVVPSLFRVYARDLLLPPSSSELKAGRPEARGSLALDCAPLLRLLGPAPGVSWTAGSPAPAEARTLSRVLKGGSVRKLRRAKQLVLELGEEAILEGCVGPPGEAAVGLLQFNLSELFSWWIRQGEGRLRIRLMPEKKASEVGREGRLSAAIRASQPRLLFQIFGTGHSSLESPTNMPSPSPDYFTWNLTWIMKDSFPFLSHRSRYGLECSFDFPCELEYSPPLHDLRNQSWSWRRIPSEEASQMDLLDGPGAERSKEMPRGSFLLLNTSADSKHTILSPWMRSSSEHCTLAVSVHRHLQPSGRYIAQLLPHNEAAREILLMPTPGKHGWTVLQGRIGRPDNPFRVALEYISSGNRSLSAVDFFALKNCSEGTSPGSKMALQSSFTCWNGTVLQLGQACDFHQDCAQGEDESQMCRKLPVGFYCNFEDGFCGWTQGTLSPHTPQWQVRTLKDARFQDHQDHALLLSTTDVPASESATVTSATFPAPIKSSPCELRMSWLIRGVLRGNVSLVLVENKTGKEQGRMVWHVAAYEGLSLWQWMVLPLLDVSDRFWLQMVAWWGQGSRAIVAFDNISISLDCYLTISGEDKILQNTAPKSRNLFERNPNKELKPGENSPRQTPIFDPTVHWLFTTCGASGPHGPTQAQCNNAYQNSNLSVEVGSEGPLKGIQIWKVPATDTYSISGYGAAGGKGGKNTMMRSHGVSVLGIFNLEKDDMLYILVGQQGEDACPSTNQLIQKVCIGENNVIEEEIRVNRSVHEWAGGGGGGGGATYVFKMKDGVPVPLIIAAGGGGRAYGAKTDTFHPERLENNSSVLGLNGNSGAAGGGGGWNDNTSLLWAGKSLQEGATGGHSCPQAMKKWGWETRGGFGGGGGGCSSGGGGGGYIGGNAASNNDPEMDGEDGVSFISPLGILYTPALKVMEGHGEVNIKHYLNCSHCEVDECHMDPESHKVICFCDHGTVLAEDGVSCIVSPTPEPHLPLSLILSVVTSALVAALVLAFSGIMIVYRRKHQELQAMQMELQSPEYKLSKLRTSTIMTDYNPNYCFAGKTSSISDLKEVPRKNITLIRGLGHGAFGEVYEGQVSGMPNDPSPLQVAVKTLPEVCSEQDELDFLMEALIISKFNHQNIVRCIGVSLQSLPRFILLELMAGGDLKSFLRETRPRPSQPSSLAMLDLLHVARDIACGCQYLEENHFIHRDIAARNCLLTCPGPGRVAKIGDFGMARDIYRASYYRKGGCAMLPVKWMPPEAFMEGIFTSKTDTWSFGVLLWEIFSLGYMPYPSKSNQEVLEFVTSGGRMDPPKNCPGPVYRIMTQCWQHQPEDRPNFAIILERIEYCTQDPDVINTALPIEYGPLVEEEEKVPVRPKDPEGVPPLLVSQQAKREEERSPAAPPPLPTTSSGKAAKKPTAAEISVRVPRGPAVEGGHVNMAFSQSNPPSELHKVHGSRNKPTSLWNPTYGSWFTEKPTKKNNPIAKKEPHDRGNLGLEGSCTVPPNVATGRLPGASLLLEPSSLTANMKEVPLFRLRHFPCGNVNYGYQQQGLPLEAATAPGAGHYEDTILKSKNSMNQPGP

[17] = target: ALK tyrosine kinase receptor (Homo sapiens) (UniProt Q9UM73); settings: at 1 µM
[18] = target: Tyrosine-protein kinase ABL2 (Homo sapiens) (UniProt P42684); settings: at 0.1 µM
Chain of Tyrosine-protein kinase ABL2 (Homo sapiens) (P42684 whole entry): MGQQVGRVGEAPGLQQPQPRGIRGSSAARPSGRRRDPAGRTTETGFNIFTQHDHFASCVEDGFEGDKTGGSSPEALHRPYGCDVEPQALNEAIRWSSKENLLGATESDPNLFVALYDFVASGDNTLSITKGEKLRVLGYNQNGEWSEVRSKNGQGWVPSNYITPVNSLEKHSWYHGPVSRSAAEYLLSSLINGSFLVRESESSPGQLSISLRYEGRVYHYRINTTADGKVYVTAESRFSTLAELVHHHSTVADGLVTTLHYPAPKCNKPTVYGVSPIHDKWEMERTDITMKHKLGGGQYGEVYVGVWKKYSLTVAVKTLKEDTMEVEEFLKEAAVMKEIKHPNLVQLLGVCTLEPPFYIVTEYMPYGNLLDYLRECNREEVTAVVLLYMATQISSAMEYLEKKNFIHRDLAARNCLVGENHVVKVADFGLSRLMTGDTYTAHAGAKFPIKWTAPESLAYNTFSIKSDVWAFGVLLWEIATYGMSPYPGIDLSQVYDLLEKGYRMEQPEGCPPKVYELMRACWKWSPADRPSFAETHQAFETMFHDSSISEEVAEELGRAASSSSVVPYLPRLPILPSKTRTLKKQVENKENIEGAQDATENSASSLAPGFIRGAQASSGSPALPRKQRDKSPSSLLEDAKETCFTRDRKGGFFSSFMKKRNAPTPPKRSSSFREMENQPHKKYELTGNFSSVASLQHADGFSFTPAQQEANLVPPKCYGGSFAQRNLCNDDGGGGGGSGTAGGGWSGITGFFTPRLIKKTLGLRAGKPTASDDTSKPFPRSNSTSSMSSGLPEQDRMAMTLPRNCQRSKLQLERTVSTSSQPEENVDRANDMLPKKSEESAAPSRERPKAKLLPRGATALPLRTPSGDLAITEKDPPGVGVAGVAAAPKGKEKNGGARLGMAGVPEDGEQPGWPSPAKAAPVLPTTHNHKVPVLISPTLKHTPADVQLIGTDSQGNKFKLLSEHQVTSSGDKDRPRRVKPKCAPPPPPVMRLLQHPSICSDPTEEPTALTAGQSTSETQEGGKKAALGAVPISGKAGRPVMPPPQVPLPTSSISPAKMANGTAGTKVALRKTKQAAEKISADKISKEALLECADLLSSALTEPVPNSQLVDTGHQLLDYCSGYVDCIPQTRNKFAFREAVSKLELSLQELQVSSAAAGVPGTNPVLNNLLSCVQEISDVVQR

[19] = target: Tyrosine-protein kinase ABL2 (Homo sapiens) (UniProt P42684); settings: at 1 µM
[20] = target: Tyrosine-protein kinase receptor UFO (Homo sapiens) (UniProt P30530); settings: at 0.1 µM;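 also: values are mean percent inhibition of AXL from the GSK PKIS screen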
Chain of Tyrosine-protein kinase receptor UFO (Homo sapiens) (P30530 whole entry): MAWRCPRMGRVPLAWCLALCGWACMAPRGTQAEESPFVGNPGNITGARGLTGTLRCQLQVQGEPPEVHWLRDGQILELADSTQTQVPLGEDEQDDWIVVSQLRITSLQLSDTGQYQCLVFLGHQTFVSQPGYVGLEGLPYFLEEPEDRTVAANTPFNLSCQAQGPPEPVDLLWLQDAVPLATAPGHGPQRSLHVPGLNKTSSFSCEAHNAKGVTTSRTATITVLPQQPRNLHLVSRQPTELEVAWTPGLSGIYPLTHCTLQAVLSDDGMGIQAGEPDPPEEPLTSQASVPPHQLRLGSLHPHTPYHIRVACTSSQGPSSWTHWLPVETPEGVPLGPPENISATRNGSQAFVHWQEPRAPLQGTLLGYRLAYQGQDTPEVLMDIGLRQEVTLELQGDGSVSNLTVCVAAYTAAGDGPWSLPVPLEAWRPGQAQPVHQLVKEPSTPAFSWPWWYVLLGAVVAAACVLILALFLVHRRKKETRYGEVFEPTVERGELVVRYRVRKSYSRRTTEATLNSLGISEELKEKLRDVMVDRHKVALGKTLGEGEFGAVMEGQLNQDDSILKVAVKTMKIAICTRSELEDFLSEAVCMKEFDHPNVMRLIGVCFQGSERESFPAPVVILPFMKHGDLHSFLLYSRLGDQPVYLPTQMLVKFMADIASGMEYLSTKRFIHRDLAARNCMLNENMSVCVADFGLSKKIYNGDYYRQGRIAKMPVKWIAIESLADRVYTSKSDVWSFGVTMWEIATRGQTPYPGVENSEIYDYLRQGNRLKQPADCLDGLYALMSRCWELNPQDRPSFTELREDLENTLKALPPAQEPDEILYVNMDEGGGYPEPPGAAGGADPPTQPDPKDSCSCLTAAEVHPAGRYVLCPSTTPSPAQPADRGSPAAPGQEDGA

Chain of Serine/threonine-protein kinase PAK 6 (Homo sapiens) (Q9NQU5 whole entry, looked up): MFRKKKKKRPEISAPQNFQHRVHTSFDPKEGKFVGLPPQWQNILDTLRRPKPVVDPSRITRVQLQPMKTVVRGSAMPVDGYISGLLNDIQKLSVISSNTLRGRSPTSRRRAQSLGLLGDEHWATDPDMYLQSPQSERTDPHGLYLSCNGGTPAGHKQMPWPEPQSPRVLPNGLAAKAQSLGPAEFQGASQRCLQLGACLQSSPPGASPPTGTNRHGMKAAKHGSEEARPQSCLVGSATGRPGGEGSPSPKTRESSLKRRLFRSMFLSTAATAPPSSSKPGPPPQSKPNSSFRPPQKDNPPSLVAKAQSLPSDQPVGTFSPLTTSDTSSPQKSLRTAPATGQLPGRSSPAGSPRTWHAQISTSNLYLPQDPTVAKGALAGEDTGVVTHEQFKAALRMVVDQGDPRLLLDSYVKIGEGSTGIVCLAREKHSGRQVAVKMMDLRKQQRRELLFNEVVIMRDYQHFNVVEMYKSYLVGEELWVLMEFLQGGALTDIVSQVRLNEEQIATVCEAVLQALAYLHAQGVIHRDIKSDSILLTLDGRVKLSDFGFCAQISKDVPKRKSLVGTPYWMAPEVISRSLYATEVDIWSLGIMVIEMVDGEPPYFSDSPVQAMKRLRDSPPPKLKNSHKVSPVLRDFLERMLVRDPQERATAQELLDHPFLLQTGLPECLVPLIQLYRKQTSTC

| Compound | inhibition [1] [%] | inhibition [2] [%] | inhibition [3] [%] | inhibition [4] [%] | inhibition [5] [%] | inhibition [6] [%] | inhibition [7] [%] | inhibition [8] [%] | inhibition [9] [%] | inhibition [10] [%] | inhibition [11] [%] | inhibition [12] [%] | inhibition [13] [%] | inhibition [14] [%] | inhibition [15] [%] | inhibition [16] [%] | inhibition [17] [%] | inhibition [18] [%] | inhibition [19] [%] | inhibition [20] [%] |
| --- | --- | --- | --- | --- | --- | --- | --- | --- | --- | --- | --- | --- | --- | --- | --- | --- | --- | --- | --- | --- |
| NS(=O)(=O)c1ccc(N/N=C2\C(=O)Nc3ccc4ncccc4c32)cc1 | 1.45 | 7.3 | 39.2 | 8.88 | 47.7 | 9.67 | 48.9 | 13.3 | 52.4 | 8.91 | 47.1 | 11.6 | 49.8 | 9.91 | 50.2 | 3.06 | 16.1 | 4.85 | 33.7 | 0.46 |
| Cc1cccc2c1NC(=O)/C2=N\Nc1ccc(S(N)(=O)=O)cc1 | 7.35 | 1.51 | 6.03 | 6.45 | 7.83 | 0.61 | 7.81 | 2.71 | 7.61 | 2.54 | 0.76 | 4.21 | 11.3 | 5.35 | 11.4 | 2.99 | 4.7 | 3.22 | 10.1 | -3.51 |
| Fc1ccc(-c2cc(-c3c[nH]nc3-c3ccccn3)ccn2)cc1 | -4.06 | 3.42 | 14.4 | 7.22 | 29.8 | 4.15 | 28.3 | 5.44 | 16 | 3.13 | 5.68 | 5.63 | 17.4 | 4.06 | 30.4 | 4.07 | 5.67 | 2.48 | 7.82 | -7.67 |
| CCn1c(-c2nonc2N)nc2c(C#CC(C)(C)O)nc(OC[C@H](N)c3ccccc3)cc21 | 77.3 | -1.28 | -0.66 | 1.67 | 2.25 | 0.72 | 1.98 | 1.23 | 1.98 | 0.64 | 7.77 | 0.1 | 2.5 | 2.86 | 2.9 | 5.79 | 9.07 | 2.63 | 3.84 | -1.29 |
| CCn1c(-c2nonc2N)nc2c(C#CC(C)(C)O)ncc(OC3CCNCC3)c21 | 76 | -0.7 | -0.01 | 2.05 | 2.1 | -0.57 | 0.51 | 0.98 | 0.41 | 2.72 | 1.99 | -0.54 | 0.66 | 4.72 | 3.17 | 1.83 | 4.92 | 2.02 | 3.67 | -1.51 |
| CCCN(CCS(C)(=O)=O)Cc1ccc(-c2ccc3ncnc(Nc4ccc(OCc5cccc(F)c5)c(Cl)c4)c3c2)o1 | 0.49 | 2.99 | 2.9 | 3.87 | 1.99 | 3.22 | 3.73 | 3.51 | 3.02 | 1.81 | 2.18 | 3.73 | 3.01 | 6.06 | 6.41 | 1.67 | 4.89 | 7.3 | 5.25 | -1.63 |
| Cc1cccc(Nc2ncc(-c3ccccc3)o2)c1 | 4.48 | -0.07 | 8.14 | 5.02 | 19.4 | 2.38 | 21.6 | 2.49 | 13.4 | 2.39 | 5.99 | 3.68 | 19.5 | 4.34 | 14.2 | 3.9 | 4.76 | 3.13 | 18 | -1.8 |
| COc1ccc(CNC(=O)c2ccc(-c3cc(-c4nnc(C)o4)ccc3C)cc2)cc1 | 11.5 | 2.05 | 0.78 | 2.7 | 4.47 | 2.42 | 5.1 | 1.38 | 4.42 | 0.75 | 6.32 | 3.15 | 5.25 | 4.76 | 6.46 | 0.25 | -0.53 | 4.31 | 4.39 | 4.83 |
| CCCN1CCC(c2ccc(Nc3nc(Nc4cc(F)ccc4C(N)=O)c4cc[nH]c4n3)c(OC)c2)CC1 | -7.38 | 4.38 | 6.84 | 4.63 | 8.82 | 1.91 | 7.76 | 3.87 | 9.15 | 3.58 | 19.1 | 3.53 | 8.34 | 1.86 | 8.95 | 97.5 | 86.6 | 2.8 | 5.54 | 17.1 |
| Nc1nc(-c2cccc(Cl)c2)c(-c2ccc3ncccc3n2)s1 | -0.98 | 3.98 | 11.2 | 7.52 | 19.9 | 3.37 | 20.2 | 6.97 | 16.9 | 3.18 | 7.84 | 5.66 | 15.3 | 3.63 | 15.7 | 5.48 | 7.43 | 3.3 | 7.05 | -6.08 |
| CNC(=O)c1cncc(/C=C/c2ccccc2Cl)c1 | 3.32 | -0.16 | 14.2 | 2.14 | 24.1 | 3.34 | 20 | 1.38 | 17.3 | 0.79 | 8.51 | 3.01 | 27 | 7.06 | 33.6 | 0.91 | 0.92 | 4.13 | 21.1 | 4.02 |
| c1ccc(-c2nc3n(c2-c2ccc4c(c2)OCO4)CCC3)nc1 | -6.18 | 1.4 | 3.7 | 0.35 | 2.48 | 1.01 | 3.51 | 0.69 | 3.62 | 0.65 | 6.07 | 1.92 | 3.95 | 0.85 | 6.39 | 0.99 | 1.4 | 0.69 | 4.67 | -1.96 |
| Fc1ccc(-c2nn3ccccc3c2-c2ccncc2)cc1 | -2 | 1.77 | 2.14 | 1.59 | 4.98 | -1.48 | 8.75 | 0.48 | 6.96 | 0.16 | 4.09 | 1.97 | 4.11 | 1.42 | 9.29 | 0.44 | 1.88 | 3.94 | 7.98 | -2.22 |
